# Source: publication PMC5540273 (PLoS ONE, 2017)
# Columns and labels:
# Settings in all cases: concentration: 1 μM,replicates: in singlicate; n = 1
# CSNK1G1 = system: CSNK1G1
# CSNK1G2 = system: CSNK1G2
# CSNK1G3 = system: CSNK1G3
# CSNK2A1 = system: CSNK2A1
# CSNK2A2 = system: CSNK2A2
# CTK = system: T1, CTK
# T1 construct: gene MATK
# DAPK1 = system: DAPK1
# DAPK2 = system: DAPK2
# DAPK3 = system: DAPK3
# DCAMKL1 = system: T2, DCAMKL1
# T2 construct: gene DCLK1
# DCAMKL2 = system: T3, DCAMKL2
# T3 construct: gene DCLK2
# DCAMKL3 = system: T4, DCAMKL3
# T4 construct: gene DCLK3
# DDR1 = system: DDR1
# DDR2 = system: DDR2
# DLK = system: T5, DLK
# T5 construct: gene MAP3K12
# DMPK2 = system: T6, DMPK2
# T6 construct: gene CDC42BPG
# DMPK = system: DMPK
# DRAK1 = system: T7, DRAK1
# T7 construct: gene STK17A
# DRAK2 = system: T8, DRAK2
# T8 construct: gene STK17B
# DYRK1A = system: DYRK1A
# 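Also: KINOMEscan kinase panel screen.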
Compound,%Inh (CSNK1G1) [%],%Inh (CSNK1G2) [%],%Inh (CSNK1G3) [%],%Inh (CSNK2A1) [%],%Inh (CSNK2A2) [%],%Inh (CTK) [%],%Inh (DAPK1) [%],%Inh (DAPK2) [%],%Inh (DAPK3) [%],%Inh (DCAMKL1) [%],%Inh (DCAMKL2) [%],%Inh (DCAMKL3) [%],%Inh (DDR1) [%],%Inh (DDR2) [%],%Inh (DLK) [%],%Inh (DMPK2) [%],%Inh (DMPK) [%],%Inh (DRAK1) [%],%Inh (DRAK2) [%],%Inh (DYRK1A) [%]
CSc1nccc(-c2c(-c3ccc(F)cc3)ncn2CCCN2CCOCC2)n1.Cl [SB-217146],0,0,0,0,15,40,16,0,0,37,0,0,0,33,0,0,0,0,0,0
N#Cc1cccc(C(=O)NC2CCN(c3ccnc(Nc4ccc(F)cc4)n3)C2)c1 (centres unmarked) [GSK1379708],0,4,6,0,0,0,0,0,11,0,9,9,0,0,35,0,0,0,4,21
Cl.Cl.NC[C@H](CC1CCCCC1)NC(=O)c1ccc(-c2ccnc3[nH]ccc23)s1 [GSK1581428],29,72,64,8,0,9,49,12,32,0,17,0,0,8,85,100,99.7,94.9,0,54
CN1CCN(CCNc2nc3cc(Oc4ccc(NC(=O)Nc5cc(C(F)(F)F)ccc5F)cc4)ccc3[nH]2)CC1.Cl.Cl [GW768504],0,0,0,0,7,0,0,0,0,34,10,0,96.9,99.2,0,10,0,0,17,0
Cc1nnc(-c2ccc3occ(-c4ccc(S(C)=O)cc4)c3n2)o1 (centres unmarked),17,0,0,0,0,0,0,0,0,0,0,0,0,1,0,0,0,0,0,0
Cn1ccc2ncnc(Oc3ccc(NC(=O)Nc4ccnc(C(F)(F)F)c4)c(Cl)c3)c21,0,9,0,0,10,0,7,0,0,4,0,0,100,99.6,0,0,0,0,3,13
COc1ccc(Nc2nccc(N3CCC(NC(=O)c4cccc(C#N)c4)C3)n2)cc1 (centres unmarked) [GSK1379730],3,0,0,0,0,0,0,0,4,8,0,0,0,12,40,0,0,2,0,22
COC(=O)Nc1nc2cc(Oc3ccc(NC(=O)Nc4cc(C(F)(F)F)ccc4Cl)cc3)ccc2[nH]1.Cl [GW697465],0,0,8,0,0,0,2,0,0,0,11,31,100,98.3,60,0,0,2,0,0
CC(C(=O)NC1CCN(c2ccnc(Nc3ccc(F)cc3)n2)C1)c1ccc(Cl)cc1 (centres unmarked) [GSK1379713],0,0,18,1,0,0,0,0,0,0,12,9,14,11,19,0,0,6,0,10
COc1cccc(CNC(=O)NC2CCN(c3ccnc(Nc4cc(OC)c(OC)c(OC)c4)n3)C2)c1 (centres unmarked) [GSK1379765],0,0,27,3,0,0,0,0,14,19,8,0,1,19,61,69,0,0,0,19
